Results as given in PubChem BioAssay AID1159580 (chemical genetic matrix, 2015).
Where “and” joins values, the source holds several entries; their conditions need not be identical. Equal values may be shown once. The campaign covered roughly 5,500 compounds. About 2,000 (36%) were called active. Inconclusive results (about 18%) are left out. No stated cut-off is given here; in the data, active means normalized growth mostly below about 0.91 (no sharp cut-off); inconclusive means no clear call, values can overlap the other calls; inactive means mostly above about 0.92. The list shows a part of the results.

Experiment: chemical genetic growth profiling, strain panel (AID 1159580);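 further: tested at 20 µM; growth read once vehicle control cultures reached saturation at 30 °C; 1 = growth at the plate median or of vehicle wells; lower values mean less growth of the strain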
Settings: S. cerevisiae deletion strains, growth OD

Measured: normalized growth

CC(C)(C)NCC(O)c1ccccc1Cl (stereo unspecified)
inactive: locus YAL013W, strain DEP1, hits give low values 0.993 | locus YAL021C, strain ccr4, hits give low values 1.01 | locus YAL026C, strain drs2, hits give low values 1.01 | locus YAL030W, strain snc1, hits give low values 0.979 | locus YAL040C, strain CLN3, hits give low values 0.966 | locus YBL061C, strain skt5, hits give low values 0.991 | locus YBR009C, strain hhf1, hits give low values 0.972 | locus YBR021W, strain FUR4, hits give low values 0.98 | locus YBR023C, strain chs3, hits give low values 0.993 | locus YBR171W, strain sec66, hits give low values 0.989 | locus YBR229C, strain ROT2, hits give low values 0.95 | locus YBR231C, strain swc5, hits give low values 0.989 | locus YBR279W, strain paf1, hits give low values 1 | locus YCL011C, strain gbp2, hits give low values 0.995 | locus YCL016C, strain dcc1, hits give low values 0.988 | locus YCL029C, strain bik1, hits give low values 0.978 | locus YCL061C, strain MRC1 (second series), hits give low values 1.01 | locus YCL061C, strain MRC1, hits give low values 0.992 | locus YCL069W, strain vba3, hits give low values 0.991 | locus YCR088W, strain abp1, hits give low values 0.99 | locus YDL005C, strain med2, hits give low values 1.01 | locus YDL035C, strain GPR1, hits give low values 0.947 | locus YDL040C, strain nat1, hits give low values 0.979 | locus YDL074C, strain BRE1, hits give low values 1.01 | locus YDL101C, strain DUN1, hits give low values 0.987 | locus YDL134C, strain PPH21, hits give low values 0.98 | locus YDL185W, strain tfp1, hits give low values 0.991 | locus YDL192W, strain arf1, hits give low values 0.973 | locus YDR001C, strain nth1, hits give low values 0.978 | locus YDR069C, strain doa4, hits give low values 0.988 | locus YDR101C, strain arx1, hits give low values 0.992 | locus YDR137W, strain rgp1, hits give low values 1.01 | locus YDR150W, strain NUM1, hits give low values 0.976 and 1.01 | locus YDR159W, strain sac3, hits give low values 0.939 | locus YDR162C, strain NBP2, hits give low values 0.979 | locus YDR195W, strain ref2 0.959 | locus YDR297W, strain sur2, hits give low values 1.01 | locus YDR318W, strain mcm21, hits give low values 1 | locus YDR334W, strain swr1, hits give low values 0.996 | locus YDR335W, strain msn5, hits give low values 0.991 | locus YDR363W, strain ESC2, hits give low values 0.999 | locus YDR388W, hits give low values 0.991 | locus YDR392W, strain spt3, hits give low values 0.831 | locus YDR502C, strain sam2, hits give low values 0.965 | locus YEL003W, strain gim4, hits give low values 0.996 | locus YEL037C, strain rad23, hits give low values 0.994 | locus YEL061C, strain CIN8 (second series), hits give low values 0.987 | locus YEL061C, strain CIN8, hits give low values 0.985 | locus YER002W, strain NOP16, hits give low values 0.988 | locus YER015W, strain faa2, hits give low values 0.995 | locus YER016W, strain bim1, hits give low values 0.989 | locus YER110C, hits give low values 0.966 | locus YER111C, strain swi4, hits give low values 0.992 | locus YER155C, strain BEM2 (second series), hits give low values 0.958 | locus YER155C, strain BEM2, hits give low values 1 | locus YER167W, strain BCK2, hits give low values 0.957 | locus YFR010W, strain ubp6, hits give low values 1 | locus YGL078C, strain dbp3, hits give low values 0.982 | locus YGL086W, strain mad1, hits give low values 0.978 | locus YGL167C, strain pmr1, hits give low values 0.989 | locus YGL173C, strain kem1, hits give low values 1.01 | locus YGL227W, strain vid30, hits give low values 0.988 | locus YGL240W, strain doc1, hits give low values 0.981 | locus YGL248W, strain PDE1, hits give low values 0.984 | locus YGL253W, strain hxk2, hits give low values 0.994 | locus YGR078C, strain PAC10, hits give low values 1.01 and 1.02 | locus YGR135W, strain pre9, hits give low values 0.979 | locus YGR229C, strain SMI1, hits give low values 1.01 and 1.03 | locus YGR252W, strain gcn5, hits give low values 0.898 | locus YHR013C, strain ard1, hits give low values 0.952 | locus YHR027C, strain rpn1, hits give low values 0.996 | locus YHR030C, strain SLT2, hits give low values 0.992 and 0.981 | locus YHR079C, strain IRE1 (second series), hits give low values 1 | locus YHR079C, strain IRE1, hits give low values 0.977 | locus YHR094C, strain hxt1, hits give low values 0.991 | locus YHR129C, strain ARP1, hits give low values 0.997 | locus YHR142W, strain chs7, hits give low values 1.02 | locus YHR200W, strain rpn10, hits give low values 1.01 | locus YIL066C, strain RNR3, hits give low values 0.978 | locus YIL073C, strain SPO22, hits give low values 0.972 | locus YIL125W, strain kgd1, hits give low values 0.989 | locus YIR030C, strain dcg1, hits give low values 0.983 | locus YJL092W, strain hpr5, hits give low values 0.997 | locus YJL095W, strain BCK1 (second series), hits give low values 0.996 | locus YJL095W, strain BCK1, hits give low values 1.02 and 0.99 | locus YJL115W, strain asf1, hits give low values 0.987 | locus YJL129C, strain trk1, hits give low values 1 | locus YJL134W, strain LCB3, hits give low values 0.981 | locus YJL154C, strain vps35, hits give low values 0.989 | locus YJL164C, strain tpk1, hits give low values 1.01 | locus YJL166W, strain qcr8, hits give low values 0.987 | locus YJL168C, strain set2, hits give low values 0.995 | locus YJL187C, strain SWE1 (second series), hits give low values 0.994 | locus YJL187C, strain SWE1, hits give low values 0.997 | locus YJR043C, strain POL32, hits give low values 1.03 | locus YJR066W, strain TOR1, hits give low values 0.921
